Drawing on PubChem BioAssay (NCI), this text covers growth for twelve compounds.

Test systems include NCI-H23 lung; NCI-H226 lung; NCI-H322M lung; NCI-H460 lung; HOP-92 NSCLC; NCI-H522 lung; A549/ATCC NSCLC; 786-0 renal; COLO 205 colon.
Holding throughout (experiment): NCI-60 one-dose screen, 48 h (100 = growth as untreated, 0 = no growth, -100 = all killed)
For another assay, the system named is HOP-62 NSCLC. Conditions: 10 µM unless noted.

Compounds without any hit were thinned out: in the full panel of roughly 83,000, 20% have a hit.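 96-well plates, one dose, 48 hours. Percent growth reported; active if below 10.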 Unmarked numbers belong to inactive results. Activity calls are given as the source filed them.

With `O=C(OCCOCCO)N(c1cccc(Br)c1)c1nc(SCCN2CCOCC2)nc2c1cnn2CC(Cl)c1ccc(Br)cc1` (stereo not drawn), the growth was -0.582% (active) with NCI-H23 lung (10 µM unless noted); 32.1% in the assay with NCI-H226 lung (10 µM unless noted); 50.9% in the assay with NCI-H322M lung (10 µM unless noted); 32.9% with HOP-62 NSCLC; 8.55% (active) in the assay with NCI-H460 lung (10 µM unless noted); 30.9% with HOP-92 NSCLC (10 µM unless noted). The growth in the assay on NCI-H522 lung (10 µM unless noted) is -40.9% (active); in the assay with A549/ATCC NSCLC (10 µM unless noted), 15.2%; in the assay on 786-0 renal (10 µM unless noted) it was -4.79% (active); with COLO 205 colon (10 µM unless noted), -42.3% (active).

Regarding `CCCCCCCCCCCCCCCCCC(=O)Nc1ccc(OC)cc1`, the growth was 105% in the assay on NCI-H23 lung (10 µM unless noted); 103% with NCI-H226 lung (10 µM unless noted); 102% in the assay on NCI-H322M lung (10 µM unless noted); 101% in the assay on HOP-62 NSCLC; 109% in the assay on NCI-H460 lung (10 µM unless noted); 102% with HOP-92 NSCLC (10 µM unless noted). Moreover, the growth was 88.2% in the assay on NCI-H522 lung (10 µM unless noted), 104% in the assay with A549/ATCC NSCLC (10 µM unless noted), 102% in the assay on 786-0 renal (10 µM unless noted) and 120% in the assay with COLO 205 colon (10 µM unless noted).

`CCCCNc1ccc2c3c(cccc13)C(=O)N(NCC(O)COc1ccc3c(C)cc(=O)oc3c1)C2=O` (stereo not drawn): the growth with NCI-H23 lung (10 µM unless noted) was 87.4%; in the assay with NCI-H226 lung (10 µM unless noted), 87.5%; with NCI-H322M lung (10 µM unless noted), 91%; with HOP-62 NSCLC it was 97%; with NCI-H460 lung (10 µM unless noted), 92.6%; with HOP-92 NSCLC (10 µM unless noted), 78.2%. Further, the growth with NCI-H522 lung (10 µM unless noted) was 83.2%; with A549/ATCC NSCLC (10 µM unless noted) it was 87%; in the assay on 786-0 renal (10 µM unless noted), 101%; in the assay on COLO 205 colon (10 µM unless noted), 92.2%.

Consider `CC/C(=C(\c1ccc(O)cc1)c1ccc(OCCN(C)C(=O)CCOCCNC(=O)c2ccc3c(c2)CN([C@@H]2CCC(=O)NC2=O)C3=O)cc1)c1ccccc1`, for which the growth in the assay on NCI-H23 lung (1 µM) is 105%; in the assay on NCI-H23 lung (10 µM) it was 97.2%; in the assay with NCI-H226 lung (1 µM) it was 87.2%; with NCI-H226 lung (10 µM), 66.3%; in the assay on NCI-H322M lung (1 µM) it was 101%; in the assay on NCI-H322M lung (10 µM), 88.1%. In addition, the growth with NCI-H460 lung (1 µM) was 115%; with NCI-H460 lung (10 µM), 114%; with HOP-92 NSCLC (1 µM) it was 37.9%; in the assay with HOP-92 NSCLC (10 µM), 43.7%; in the assay with NCI-H522 lung (1 µM), 92.6%; in the assay on NCI-H522 lung (10 µM) it was 95.3%. Also, the growth with A549/ATCC NSCLC (1 µM) is 85%; in the assay with A549/ATCC NSCLC (10 µM), 82.2%; in the assay with 786-0 renal (1 µM), 96.6%; in the assay on 786-0 renal (10 µM) it was 93.4%; in the assay on COLO 205 colon (1 µM) it was 95.4%; in the assay with COLO 205 colon (10 µM), 94.5%.

Regarding `O=CNc1cccc(-n2cnc3cc(-c4ccc(O)cc4)ccc32)c1`, the growth with NCI-H23 lung (10 µM unless noted) was 34.6%; with NCI-H226 lung (10 µM unless noted), -0.208% (active); in the assay on NCI-H322M lung (10 µM unless noted), 68.1%; in the assay on HOP-62 NSCLC it was 42.6%; in the assay on NCI-H460 lung (10 µM unless noted), 16.7%; with HOP-92 NSCLC (10 µM unless noted), 71.7%. Also, the growth in the assay on NCI-H522 lung (10 µM unless noted) is -6.53% (active); in the assay with A549/ATCC NSCLC (10 µM unless noted) it was 42.9%; in the assay on 786-0 renal (10 µM unless noted), 39.1%; in the assay on COLO 205 colon (10 µM unless noted), 39%.

As for `N#CCc1nnc(NC(=O)c2ccc(-n3c(=O)[nH]c4ccccc4c3=O)cc2)s1`, the growth in the assay with NCI-H23 lung (10 µM unless noted) is 93%; in the assay with NCI-H226 lung (10 µM unless noted), 106%; in the assay with NCI-H322M lung (10 µM unless noted), 101%; in the assay on HOP-62 NSCLC it was 101%; in the assay with NCI-H460 lung (10 µM unless noted), 100%; in the assay with HOP-92 NSCLC (10 µM unless noted), 98.1%. Further, the growth is 89.3% in the assay with NCI-H522 lung (10 µM unless noted), 105% in the assay with A549/ATCC NSCLC (10 µM unless noted), 106% with 786-0 renal (10 µM unless noted) and 105% with COLO 205 colon (10 µM unless noted).

On to `C=CC(=O)Nc1ccc(C(=O)/C=C/c2ccc(N(C)C)cc2)c(O)c1`, for which the growth in the assay on NCI-H23 lung (10 µM unless noted) was 4.7% (active); in the assay with NCI-H226 lung (10 µM unless noted) it was 28.6%; with NCI-H322M lung (10 µM unless noted) it was 41.1%; in the assay with HOP-62 NSCLC, 10.1%; in the assay with NCI-H460 lung (10 µM unless noted) it was 0.849% (active); with HOP-92 NSCLC (10 µM unless noted), 45.8%. For the same compound, the growth in the assay with NCI-H522 lung (10 µM unless noted) is -67.5% (active); with A549/ATCC NSCLC (10 µM unless noted), 12.8%; in the assay with 786-0 renal (10 µM unless noted), -1.73% (active); in the assay with COLO 205 colon (10 µM unless noted), -59.6% (active).

For the compound `Clc1ccccc1Nc1nnc(-c2c[nH]c3ccccc23)o1`, the growth in the assay on NCI-H23 lung (10 µM unless noted) is 22.2%; with NCI-H226 lung (10 µM unless noted), 43.9%; in the assay on NCI-H322M lung (10 µM unless noted), 47.1%; in the assay on HOP-62 NSCLC, 27.2%; with NCI-H460 lung (10 µM unless noted), 16%; in the assay with HOP-92 NSCLC (10 µM unless noted), 43.9%. In addition, the growth with NCI-H522 lung (10 µM unless noted) is -25.1% (active); in the assay on A549/ATCC NSCLC (10 µM unless noted), 22.1%; with 786-0 renal (10 µM unless noted), 36%; in the assay with COLO 205 colon (10 µM unless noted), -33.6% (active).

As to `COc1ccc(NC(=O)Cn2c(/C=C/c3cccc(OC)c3)nc3ccccc3c2=O)cc1`, the growth is 40.8% with NCI-H23 lung (10 µM unless noted); 1.28% (active) with NCI-H226 lung (10 µM unless noted); 42.3% in the assay with NCI-H322M lung (10 µM unless noted); -11.5% (active) in the assay on HOP-62 NSCLC; 15.2% in the assay with NCI-H460 lung (10 µM unless noted); 3.74% (active) in the assay with HOP-92 NSCLC (10 µM unless noted). The growth is 27.3% in the assay with NCI-H522 lung (10 µM unless noted), 12.8% with A549/ATCC NSCLC (10 µM unless noted), -70.7% (active) in the assay on 786-0 renal (10 µM unless noted) and 71.6% in the assay on COLO 205 colon (10 µM unless noted).

Consider `COc1sc(/C=N/NC(=O)c2[nH]c3ccc(Br)cc3c2-c2ccccc2)cc1Br`, for which the growth in the assay on NCI-H23 lung (10 µM unless noted) is -14.1% (active); in the assay with NCI-H226 lung (10 µM unless noted), 14.7%; with NCI-H322M lung (10 µM unless noted) it was 31.4%; in the assay on HOP-62 NSCLC, 12.2%; in the assay on NCI-H460 lung (10 µM unless noted), -7.71% (active); with HOP-92 NSCLC (10 µM unless noted) it was 63.7%. Moreover, the growth with NCI-H522 lung (10 µM unless noted) was -35.8% (active); in the assay with A549/ATCC NSCLC (10 µM unless noted), 6.26% (active); in the assay on 786-0 renal (10 µM unless noted), -1.7% (active); in the assay with COLO 205 colon (10 µM unless noted), 0.155% (active).

As for `Cc1cn(-c2cc(NC(=O)c3ccc(C)c(-n4cc(-c5cnc6cccnn56)nn4)c3)cc(C(F)(F)F)c2)cn1`, the growth with NCI-H23 lung (10 µM unless noted) is 56.9%; with NCI-H226 lung (10 µM unless noted) it was 68.8%; with NCI-H322M lung (10 µM unless noted), 106%; with HOP-62 NSCLC, 80.5%; in the assay with NCI-H460 lung (10 µM unless noted), 102%; with HOP-92 NSCLC (10 µM unless noted) it was 53.9%. The growth was 81.4% in the assay on NCI-H522 lung (10 µM unless noted), 94.3% in the assay on A549/ATCC NSCLC (10 µM unless noted), 95.4% with 786-0 renal (10 µM unless noted) and 31% in the assay on COLO 205 colon (10 µM unless noted).

Consider `Cc1nc(Nc2ccccn2)sc1C1=NNC(c2ccccc2F)C1` (stereo not drawn), for which the growth in the assay with NCI-H23 lung (10 µM unless noted) is 67.6%; with NCI-H226 lung (10 µM unless noted) it was 78.9%; in the assay with NCI-H322M lung (10 µM unless noted), 89.1%; with HOP-62 NSCLC, 70.6%; in the assay with NCI-H460 lung (10 µM unless noted), 28%; with HOP-92 NSCLC (10 µM unless noted), 62.4%. Besides, the growth in the assay on NCI-H522 lung (10 µM unless noted) is -18.9% (active); with A549/ATCC NSCLC (10 µM unless noted) it was 59.2%; in the assay with 786-0 renal (10 µM unless noted), 57.6%; with COLO 205 colon (10 µM unless noted), 86%.
